Source: PubChem BioAssay (National Center for Advancing Translational Sciences (NCATS))
NS1 function inh: influenza NS1 inhibition. Potency, µM (highest dose often 46.1 µM). 270,000 compounds, 0.4% hits. AID 2326; calls by dose curve; note: actives are rising curves; nearly all actives have a fitted effect of over 50% in size
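Compounds were scored for reversing the slow growth caused by influenza A NS1 in S. cerevisiae, measured by optical density at 600 nm. Assay medium contained 2% galactose at pH 6.0; NS1-free yeast of the same strain were the positive control.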
Pf growth 48h: P. falciparum growth inhibition at 48 hours (one generation) | P. falciparum luciferase growth in erythrocytes, 48 h | Potency, µM (doses to about 28.7 µM), usual class: inhibitors | 310,000 compounds, 5.9% hits
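Luciferase-expressing parasites in RBCs, 2% Hct / 0.1% parasitemia final; RPMI 1640 + 0.5% Albumax; 37 C, 5% CO2, one generation; luminescence read-out, lower signal = inhibition.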
Shiga toxin inh: inhibitors of Shiga toxin in Vero cells; Vero cells, Shiga toxin protein synthesis inhibition reporter; 290,000 compounds, 9.2% hits; inhibition, % at 38.7 µM; in the data active = inhibition mostly above about 28%, no sharp cut-off; inactive = mostly below about 43%
Pf growth 96h: inhibits malaria parasite growth, 96 h; P. falciparum luciferase reporter growth, 96 h; Potency, µM (doses to about 28.7 µM), usual class: inhibitors; 320,000 compounds, 6.9% hits
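Delayed-death screen, second-generation endpoint: infected erythrocytes, 2% hematocrit, 0.05% parasitemia final; 96 hours at 37 C, 5% CO2; luciferase detection reagent; luminescence decrease equals reduced growth.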
SARS PLpro yeast: inhibitors of SARS-CoV papain-like protease in yeast | S. cerevisiae expressing SARS-CoV PLpro, growth rescue | Potency, µM (series often up to 32.9 µM), most hits filed as activators | 330,000 compounds, 0.19% hits; calls by dose curve; note: nearly all actives have a fitted effect of over 55% in size
CHX counter: counter-screen hit for Shiga toxin inhibitors, cycloheximide; 300,000 compounds, 12% hits; max response, %; cell reporter, cycloheximide protein synthesis inhibition counterscreen; in the data active = max response mostly above about 13%, no sharp cut-off; inactive = mostly below about 14%; note: read at 38.3 µM for the half of the compounds with a filed dose
CLK4 ADP-Glo: confirmation of inhibitors of human CDC-like kinase 4; shares compounds with Pf growth 48h; recombinant Clk4, RS peptide, ADP-Glo luminescence; Potency, µM (top dose mostly 80 µM), usual class: inhibitors; 65 compounds, 80% hits
Target sequence (Q9HAZ1 whole entry, looked up): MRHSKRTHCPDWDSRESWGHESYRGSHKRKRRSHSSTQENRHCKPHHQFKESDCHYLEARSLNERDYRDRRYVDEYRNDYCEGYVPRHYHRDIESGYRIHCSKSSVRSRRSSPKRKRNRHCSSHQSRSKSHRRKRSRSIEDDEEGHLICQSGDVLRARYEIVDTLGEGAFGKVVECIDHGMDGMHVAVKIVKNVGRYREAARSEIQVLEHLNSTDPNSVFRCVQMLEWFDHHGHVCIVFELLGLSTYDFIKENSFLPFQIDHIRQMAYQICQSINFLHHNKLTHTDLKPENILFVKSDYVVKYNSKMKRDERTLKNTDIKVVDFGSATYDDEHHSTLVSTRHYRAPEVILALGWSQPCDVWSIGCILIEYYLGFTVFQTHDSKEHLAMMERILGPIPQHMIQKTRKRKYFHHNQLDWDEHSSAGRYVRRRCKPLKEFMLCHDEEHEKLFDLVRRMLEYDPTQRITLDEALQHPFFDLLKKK
CLK4 cf ADP-FP: CLK4 (human) inhibition, Transcreener FP confirmation; shares compounds with Pf growth 48h; recombinant Clk4, ADP Transcreener FP, RS peptide; Potency, µM (highest dose often 80 µM), most hits filed as inhibitors; 65 compounds, 70% hits
Large screens that a line does not name were inactive (follow-up assays come after a bar, where shown); ! = not active in a repeat. Rows were chosen to be rich in hits. Some 21% of all compounds tested hit in one or more screens of this group. Unless noted, calls come from the whole dose curve; as a rule, active = well fitted curve in the direction sought with a large enough effect; inconclusive = small, poorly fitted or top-dose-only effect, or another doubt; inactive = no such curve, though single readings can be large; an effect the other way counts as inactive or inconclusive.

Cc1cccc(CNc2ncnc3ccc(-c4ccc5c(c4)OCCO5)cc23)c1	Pf growth 48h 4.7µM, Pf growth 96h 3.3µM (no result: NS1 function inh, Shiga toxin inh, CHX counter) | CLK4 ADP-Glo 0.56µM | CLK4 cf ADP-FP 0.71µM
Clc1cccc(-c2ccc3ncnc(NCc4cccs4)c3c2)c1	Pf growth 48h 12µM, Pf growth 96h 3.3µM (no result: NS1 function inh, Shiga toxin inh, CHX counter) | CLK4 ADP-Glo 4µM | CLK4 cf ADP-FP 7.9µM
Cc1ccc(S(=O)(=O)CCC(O)c2ccc(Cl)cc2)cc1 (configuration not stated)	none (no result: Pf growth 48h)
Cc1csc(CNc2ncnc3ccc(-c4ccoc4)cc23)c1	Pf growth 48h 13µM!, Pf growth 96h inconclusive (no result: NS1 function inh, Shiga toxin inh, CHX counter) | CLK4 ADP-Glo 0.56µM | CLK4 cf ADP-FP 0.56µM
CCCCNC(=O)NNC(=O)c1ccco1	none
Cc1nnc(C)n1/N=C/c1cc(Br)ccc1O	none
Cc1cccc(CNc2ncnc3ccc(-c4cccnc4)cc23)c1	Pf growth 48h 12µM, Pf growth 96h 6.6µM (no result: NS1 function inh, Shiga toxin inh, CHX counter) | CLK4 ADP-Glo 2.8µM | CLK4 cf ADP-FP 5µM
O=C(NNC(=O)c1ccc(Br)s1)c1cccc(Cl)c1	Pf growth 48h inconclusive (no result: NS1 function inh, Shiga toxin inh, CHX counter)
O=C(Nc1ccccc1)OCCNC(=O)c1ccccc1	Pf growth 96h inconclusive
O=C(Nc1cccnc1)C1CCC(CNS(=O)(=O)c2cccc3nsnc23)CC1 (configuration not stated)	Pf growth 48h inconclusive
Cc1csc(CNc2ncnc3ccc(-c4cccnc4)cc23)c1	Pf growth 48h inconclusive, Pf growth 96h 10µM (no result: NS1 function inh, Shiga toxin inh, CHX counter) | CLK4 ADP-Glo 4.5µM | CLK4 cf ADP-FP 11µM
O=C(NN1CCCCC1)c1ccccc1	none
CC(C)Oc1ccc(Br)cc1/C=N\NC(N)=S	Pf growth 96h inconclusive
C[C@H](NC(=O)N1CCn2c1nc1ccccc12)C(=O)NCCc1ccccc1	none
Cc1cccc(CNc2ncnc3ccc(-c4ccoc4)cc23)c1	Pf growth 48h 15µM, Pf growth 96h 8.3µM (no result: NS1 function inh, Shiga toxin inh, CHX counter) | CLK4 ADP-Glo 0.25µM | CLK4 cf ADP-FP 0.28µM
C=CCn1c2[n+](c3ccccc3c1=O)CCCCC2	none (no result: NS1 function inh)
CCN(CC)CCCCN1c2ccccc2Oc2ccc(Cl)cc21	none (no result: NS1 function inh, Pf growth 48h, Pf growth 96h, SARS PLpro yeast)
c1coc(-c2ccc3ncnc(NCc4cccs4)c3c2)c1	Pf growth 48h inconclusive, Pf growth 96h inconclusive (no result: NS1 function inh, Shiga toxin inh, CHX counter) | CLK4 ADP-Glo 28µM | CLK4 cf ADP-FP 28µM
Cc1csc(CNc2ncnc3ccc(-c4ccc5c(c4)OCO5)cc23)c1	Pf growth 48h 10µM, Pf growth 96h 3.3µM (no result: NS1 function inh, Shiga toxin inh, CHX counter) | CLK4 ADP-Glo 0.16µM | CLK4 cf ADP-FP 0.16µM
Cc1cccc(CNc2ncnc3ccc(-c4ccc5c(ccn5C)c4)cc23)c1	Pf growth 48h 3.3µM, Pf growth 96h 1.9µM (no result: NS1 function inh, Shiga toxin inh, CHX counter) | CLK4 ADP-Glo inconclusive | CLK4 cf ADP-FP inconclusive
Fc1cccc(CNc2ncnc3ccc(-c4cccc(Cl)c4)cc23)c1	Pf growth 48h 6.6µM, Pf growth 96h 2.9µM (no result: NS1 function inh, Shiga toxin inh, CHX counter) | CLK4 ADP-Glo 7.1µM | CLK4 cf ADP-FP 13µM
Cc1csc(CNc2ncnc3ccc(-c4ccccc4Cl)cc23)c1	Pf growth 48h 9.3µM, Pf growth 96h 2.6µM (no result: NS1 function inh, Shiga toxin inh, CHX counter) | CLK4 ADP-Glo 8.9µM | CLK4 cf ADP-FP inconclusive
COc1ccc(C(=O)Nc2cc(C(F)(F)F)ccc2-n2cncn2)cc1	Pf growth 96h inconclusive (no result: Pf growth 48h)
CC(=O)c1cccc(NC(=O)NC2CC(=O)N(c3ccc4c(c3)OCCO4)C2)c1 (configuration not stated)	none (no result: NS1 function inh, Shiga toxin inh, CHX counter)
CCC(C)[C@H](NC(=O)Nc1ccc(C)cc1C)C(=O)O (some centres not stated)	none
C/C(=N\NC(=O)c1cc(C)nc2ccccc12)c1cccs1	Pf growth 96h inconclusive
Cc1cccc(CNc2ncnc3ccc(-c4cccc(C)c4)cc23)c1	Pf growth 48h 13µM, Pf growth 96h 3.7µM (no result: NS1 function inh, Shiga toxin inh, CHX counter) | CLK4 ADP-Glo 14µM | CLK4 cf ADP-FP inconclusive
Cc1cc(C(=O)Nc2ccc(C#N)cc2)on1	none
Clc1ccccc1-c1ccc2ncnc(NCc3cccs3)c2c1	Pf growth 48h 5.9µM, Pf growth 96h 3.7µM (no result: NS1 function inh, Shiga toxin inh, CHX counter) | CLK4 ADP-Glo 6.3µM | CLK4 cf ADP-FP inconclusive
Fc1cccc(CNc2ncnc3ccc(-c4ccoc4)cc23)c1	Pf growth 48h inconclusive, Pf growth 96h inconclusive (no result: NS1 function inh, Shiga toxin inh, CHX counter) | CLK4 ADP-Glo 3.5µM | CLK4 cf ADP-FP 3.5µM
c1cncc(CNc2ncnc3ccc(-c4ccoc4)cc23)c1	Pf growth 48h inconclusive, Pf growth 96h inconclusive (no result: NS1 function inh, Shiga toxin inh, CHX counter) | CLK4 ADP-Glo 0.56µM | CLK4 cf ADP-FP 1µM
Cc1csc(CNc2ncnc3ccc(-c4ccc5c(c4)OCCO5)cc23)c1	Pf growth 48h 12µM, Pf growth 96h inconclusive (no result: NS1 function inh, Shiga toxin inh, CHX counter) | CLK4 ADP-Glo 0.45µM | CLK4 cf ADP-FP 0.56µM
CC(=O)c1ccc(NC(=S)NC(=O)Cc2ccc(Cl)cc2)cc1	none
